We go through 31 compounds from PubChem BioAssay AID1259422 (The Scripps Research Institute Molecular Screening Center, 2018).

Structures are written as SMILES. Among all 640,000 compounds or so, about 9,300 (1.5%) were called active. Only a selection was taken, and actives are over-represented in it overall. A number with no mark means an inactive call. Rule as the data show it: active = inhibition above about 32%; inactive = the rest.

This assay in a line: TEAD-YAP interaction inhibition, primary screen, TEAD-YAP interaction inhibitor project, luminescence, HEK-TIYL cells (AID 1259422).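 Also: 0% = median of test compound wells and 100% = reference inhibitor wells.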 Particulars: TEAD-Gal4/YAP UAS-luciferase luminescence, at 9.12 µM, hits give high values.
A word on the inhibition: it is the change of the read-out against control, counted positive when it falls. For `CCC(C)NC(=O)C(C(F)(F)F)(C(F)(F)F)C(F)(F)F` (stereo unspecified), the inhibition was 4.25%.
The same measure for `COCCNC(=O)/C(C#N)=C/c1ccc(N2CCOCC2)cc1`: -20.6%.
With `COc1cccc(/C=C/C(=O)c2cc3ccccc3oc2=O)c1`, the inhibition was -6.12%.
The same measure for `C=CC(=O)Nc1ccc(OC)cc1OC`: 43.2% (active); for `COc1cccc(/C=C/C(=O)NCC(=O)O)c1OC`: -11.1%.
With `N#Cc1cccc(-c2ccnc(Nc3ccc(N4CCOCC4)cc3)n2)c1`, the inhibition was -9.11%.
Take `O=C(CNS(=O)(=O)c1cccc2nonc12)NCc1ccccc1`: the inhibition is 8.04%.
For `CC(=O)Oc1cc(C(=O)Nc2cccc(C#N)c2)cc(C(=O)Nc2cccc(C#N)c2)c1`, the inhibition is -1.56%.
For `CCC(Oc1ccccc1)C(=O)NC(C)C` (stereo unspecified), the inhibition was 12.4%.
The same measure for `Cc1nc(-c2ccc(NC(=O)c3cccc(Br)c3)cc2)cs1`: -71.4%; for `CCn1c(SCC(=O)N2CCc3ccccc32)nnc1-c1ccccc1`: -0.23%.
As for `CN1CCN(c2ncn(-c3ccc(Nc4nccc(-c5ccc(NS(C)(=O)=O)cc5)n4)cc3)n2)CC1`, the inhibition is -0.18%.
For the compound `CC(C)n1cnc2c(NCCCN3CCCC3=O)nc(-c3csc4ccccc34)nc21`, the inhibition was 3.47%.
The same measure for `O=C(O)C(CCC(=O)N1CCOCC1)N1C(=O)c2ccccc2C1=O` (stereo unspecified): -9.92%; for `Fc1ccc(Nc2nc(NCc3ccccc3)c3ccccc3n2)cc1`: 42% (active); for `OCCN1CCN(C(c2ccc(F)cc2)c2ccc3cccnc3c2O)CC1` (stereo unspecified): 87.9% (active).
Turning to `c1ccc(Nc2nc3ncnc(NCc4cccnc4)c3[nH]2)cc1`, the inhibition is -5.96%.
In the case of `CCOC(=O)c1ccccc1NS(=O)(=O)c1ccc(OC)cc1`, the inhibition is 46.5% (active).
As to `COC(=O)c1cnc(N(C)C2CCCCC2)c2ccccc12`, the inhibition is 6.67%.
Consider `COc1ccc(Cc2nnc(N/N=C/c3ccccc3O)[nH]c2=O)cc1OC`, for which the inhibition is 85.4% (active).
With `Brc1cccc(-c2cnc3ccc(NC4CCOCC4)nn23)c1` the figure was 29.9%.
With `COc1cc(C(=O)NCc2n[nH]c(=S)n2-c2ccccc2)cc(OC)c1OC` the figure was 3.36%; with `Cc1ccc(C(=O)Nc2ncc(Cc3ccc(Cl)cc3)s2)o1`, -24.8%.
`COC(=O)c1nnn(CC(=O)Nc2ccc3c(c2)OCCO3)c1C(=O)OC`: the inhibition was 9.22%.
The same measure for `CCOc1ccc(C(C)NC(=O)Cc2ccccc2)cc1` (stereo unspecified): 13.1%; for `COc1ccc(/C=C2/C(=O)NN(c3cccc(Cl)c3)C2=O)cc1`: 5.26%.
For the compound `CCN(CC)c1ccc(NC(=O)c2ccccc2O)cc1`, the inhibition is -31.2%.
The same measure for `Cc1ccc(Nc2nc(-c3ccccc3Cl)nc3ccccc23)cc1Cl`: 9.51%; for `Cc1ccccc1-n1c(SCC(=O)c2c[nH]c3ccccc23)nnc1-c1cccnc1`: 48.9% (active).
With `C=CCN(CC=C)C(=O)CSc1nnc2c3ccccc3n(C)c2n1`, the inhibition was -18.1%.
With `Nc1ncnc(NCc2ccc(Cl)cc2)c1[N+](=O)[O-]`, the inhibition is -0.74%.
